# According to PubChem BioAssay (NCATS):
# Values joined by “and” are separate entries in the source; they are usually repeats but may differ in a detail not shown here. Equal values may be shown once. Records with an inconclusive call do not appear. Active and inactive are the calls of the source. Unless noted, the call rests on the fitted dose curve; in most records, active means well fitted curve in the direction sought with a large enough effect; inconclusive means small, poorly fitted or top-dose-only effect, or another doubt; inactive means no such curve, though single readings can be large; an effect the other way counts as inactive or inconclusive.
# Experiments:
# [1] = Quantitative High-Throughput drug screen in 47 multiple myeloma cell lines against the NCATS MIPE library collection: PE2_PLB cell viability assay (AID 1919869); further: nearly all actives have a fitted effect of over 35% in size; further: potency means the concentration at half of the fitted maximal effect;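 on viability (% of control): 100% = DMSO-only wells and 0% = cell-free media-only wells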
# Method in brief: (§1)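 Inhibition of viability over 48 h was scored by ATP content (CellTiter-Glo) in 500-cell wells. Zero and full viability were defined by media-only and DMSO-only wells.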
# [2] = Quantitative High-Throughput drug screen in 47 multiple myeloma cell lines against the NCATS MIPE library collection: PCM6_Riken cell viability assay (AID 1919870);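 further: 100% = DMSO-only wells and 0% = media-only wells; nearly all actives have a fitted effect of over 30% in size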
# Method in brief: as §1
# [3] = Quantitative High-Throughput drug screen in 47 multiple myeloma cell lines against the NCATS MIPE library collection: KMS11_JCRBsus cell viability assay (AID 1919873); further: nearly all actives have a fitted effect of over 50% in size; further: potency means the concentration at half of the fitted maximal effect;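 on viability (% of control): 100% = DMSO-only wells and 0% = media-only wells without cells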
# Method in brief: as §1
# [4] = Quantitative High-Throughput drug screen in 47 multiple myeloma cell lines against the NCATS MIPE library collection: KMS28BM_JCRB cell viability assay (AID 1919874); further: nearly all actives have a fitted effect of over 35% in size; further: potency means the concentration at half of the fitted maximal effect
# Method in brief: as §1
# [5] = qHTS drug screen for cell cycle checkpoint inhibitors in PARPi-resistant BRCA-mutant ovarian cancer cell lines. (AID 1963452; calls by dose curve; further: potency means the concentration at half of the fitted maximal effect); details: PEO1/OlaR viability, CellTiter-Glo luminescence, 96 h; for Z-AUC: stronger effect = lower value
# Method in brief: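 PEO1, PEO4 and PEO1/OlaR ovarian cancer cells, 600 per well, exposed 96 h at 37C to a dilution series. Viability read by CellTiter-Glo luminescence, normalized to DMSO and empty wells; activity summarized as Z-AUC.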
# [6] = qHTS for identification of novel therapeutic agents for treatment of microphthalmiaassociated transcription factor (MiT) renal cell carcinoma (RCC) (AID 1963991; calls by dose curve; further: potency means the concentration at half of the fitted maximal effect); details: CellTiter-Glo, 48 h; for z-score: stronger effect = lower value; for Potency: active = Z-AUC below -0.8 in all three lines
# Method in brief: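 Three TFE3-fusion RCC cell lines (UOK109, UOK124, UOK145), 500 cells/well, were exposed to the 1912-compound MIPE 4.0 library for 48 hours at 37 C. Viability was read by CellTiter-Glo luminescence, normalised to DMSO (100%) and empty wells (0%), with 11-concentration curve fits.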
# [7] = Quantitative High-Throughput drug screen in 47 multiple myeloma cell lines against the NCATS MIPE library collection: RPMI8226_ATCC cell viability assay (AID 1919871); further: nearly all actives have a fitted effect of over 30% in size; further: potency means the concentration at half of the fitted maximal effect
# Method in brief: as §1
# [8] = Quantitative High-Throughput drug screen in 47 multiple myeloma cell lines against the NCATS MIPE library collection: OPM2_DSMZ cell viability assay (AID 1919872); further: nearly all actives have a fitted effect of over 30% in size; further: potency means the concentration at half of the fitted maximal effect
# Method in brief: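 Inhibition of cell viability is measured here. Each line was plated at 500 cells per well, treated with MIPE 4.0 drugs, kept 48 hours at 37C, then assayed for ATP content by CellTiter-Glo luminescence.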
# [9] = qHTS profiling for inhibitors of Plasmodium falciparum proliferation (AID 504749); further: nearly all actives have a fitted effect of over 60% in size; further: potency means the concentration at half of the fitted maximal effect;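 on activity, negative = inhibition: 0% = DMSO vehicle and full inhibition = artemisinin control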; details: P. falciparum in erythrocytes, SYBR Green DNA, 72 h
# Method in brief: (§2)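 Infected RBCs, 0.3% parasitemia/2.5% Hct final; cpd 72 h, 37 C, 5% CO2; lysis buffer with saponin/triton/SYBR Green I, o/n RT dark; FI 485/535; norm. to artemisinin (0.29 uM) and DMSO.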
# 3D7 = experiment: as above; details: P. falciparum in erythrocytes, SYBR Green DNA, 72 h; series mostly up to 28.7 µM
# Method in brief: as §2
# 7G8 = experiment: as above; details: P. falciparum in erythrocytes, SYBR Green DNA, 72 h; series mostly up to 28.7 µM
# Method in brief: as §2
# AA1029 = experiment: as above; details: P. falciparum in erythrocytes, SYBR Green DNA, 72 h; series mostly up to 28.7 µM
# Method in brief: as §2
# AS120 = experiment: as above; details: P. falciparum in erythrocytes, SYBR Green DNA, 72 h; series mostly up to 28.7 µM
# Method in brief: as §2
# ATS189 = experiment: as above; details: P. falciparum in erythrocytes, SYBR Green DNA, 72 h; series mostly up to 28.7 µM
# Method in brief: as §2
# ATS95 = experiment: as above; details: P. falciparum in erythrocytes, SYBR Green DNA, 72 h; series mostly up to 28.7 µM
# Method in brief: as §2
# C2A = experiment: as above; details: P. falciparum in erythrocytes, SYBR Green DNA, 72 h; series mostly up to 28.7 µM
# Method in brief: as §2
# CP185 = experiment: as above; details: P. falciparum in erythrocytes, SYBR Green DNA, 72 h; series mostly up to 28.7 µM
# Method in brief: as §2
# CP191 = experiment: as above; details: P. falciparum in erythrocytes, SYBR Green DNA, 72 h; series mostly up to 28.7 µM
# Method in brief: as §2
# [10] = measured here: PEO1 parental Z-AUC
# [11] = TFE3-RCC UOK109 viability, measured here: UOK109 Z-AUC
# [12] = TFE3-RCC viability, measured here: UOK124 Z-AUC
# [13] = TFE3-RCC viability, measured here: UOK145 Z-AUC
structure (smiles),measurement,setting,value
C[C@]12CC[C@H](O)CC1=CCC1C2CC[C@]2(C)C(n3cnc4ccccc43)=CCC12 (stereo partly specified),Potency,[1],inactive
same,Potency,[2],inactive
same,Potency,[3],inactive
same,Potency,[4],inactive
same,Z-AUC,[5],0.586 (inactive)
same,Z-AUC,[5]; [10],1.13
same,Z-AUC,[5]; measured here: PEO4 Z-AUC,0.642
same,z-score,[6]; [11],0.298
same,z-score,[6]; [12],0.603
same,z-score,[6]; [13],-0.0216
CCCn1c(=O)c2[nH]c(-c3cnn(Cc4cccc(C(F)(F)F)c4)c3)nc2n(CC)c1=O,Potency,[1],inactive
same,Potency,[2],inactive
same,Potency,[7],7.43 µM (active)
same,Potency,[3],inactive
same,Potency,[4],inactive
same,Z-AUC,[5],1.35 (inactive)
same,Z-AUC,[5]; [10],1.45
same,Z-AUC,[5]; measured here: PEO4 Z-AUC,1.33
same,z-score,[6]; [11],0.85
same,z-score,[6]; [12],0.351
same,z-score,[6]; [13],0.744
Cn1c(=O)n(-c2ccc(C(C)(C)C#N)cc2)c2c3cc(-c4cnc5ccccc5c4)ccc3ncc21,Potency,[7],0.0105 µM (active)
same,Potency,[8],0.0743 µM (active)
same,Potency,[4],0.0209 µM (active)
same,Potency,[5],0.002 µM (active)
same,Z-AUC,[5]; [10],-1.42
same,Z-AUC,[5]; measured here: PEO4 Z-AUC,-1.44
COC(=O)C[C@](O)(CCCC(C)(C)O)C(=O)O[C@@H]1C(OC)=C[C@]23CCCN2CCc2cc4c(cc2[C@H]13)OCO4,Potency,[1],20.9 µM (active)
same,Potency,[8],inactive
same,Potency,[3],29.6 µM (active)
same,Potency,[4],10.5 µM (active)
same,Potency,[5],0.436 µM (active)
same,Z-AUC,[5]; [10],-2.08
same,Z-AUC,[5]; measured here: PEO4 Z-AUC,-2.6
same,Potency,[9]; parasite line A,0.0251 µM (active)
same,Potency,[9]; parasite line B,0.0251 µM (active)
same,Potency,3D7,0.0251 µM (active)
same,Potency,7G8,0.0112 µM (active)
same,Potency,AA1029,0.0251 µM (active)
same,Potency,AS120,0.0158 µM (active)
same,Potency,ATS189,0.0316 µM (active)
same,Potency,ATS95,0.0282 µM (active)
same,Potency,C2A,0.0224 µM (active)
same,Potency,CP185,0.0355 µM (active)
same,Potency,CP191,0.0282 µM (active)
Cc1cccc(C=NNc2cc(N3CCOCC3)nc(OCCc3ccccn3)n2)c1,Potency,[1],18.7 µM (active)
same,Potency,[7],18.7 µM (active)
same,Potency,[8],6.62 µM (active)
same,Potency,[3],2.64 µM (active)
same,Potency,[6]; TFE3-RCC UOK109 viability,0.118 µM (active)
same,z-score,[6]; [11],-0.897
same,z-score,[6]; [12],-1.42
same,z-score,[6]; [13],-0.962
CC(C)(O)CCc1ccc(OCc2cc(-c3cccc(OC(F)F)c3)c3ncccc3c2)cc1,Potency,[1],inactive
same,Potency,[2],inactive
same,Potency,[8],inactive
same,Potency,[3],inactive
same,Potency,[4],inactive
same,Z-AUC,[5],-0.38 (inactive)
same,Z-AUC,[5]; [10],0.116
same,Z-AUC,[5]; measured here: PEO4 Z-AUC,0.147
same,z-score,[6]; [11],0.14
same,z-score,[6]; [12],0.328
same,z-score,[6]; [13],0.0594
C[C@H]1C[C@@H]2[C@@H]([C@@H](O)C[C@@]3(C)[C@H]2CC[C@]3(O)C(=O)CO)[C@@]2(C)C=CC(=O)C=C12,Potency,[1],inactive
same,Potency,[3],0.105 µM (active)
same,Potency,[4],inactive
same,z-score,[6]; [11],0.15
same,z-score,[6]; [12],0.208
same,z-score,[6]; [13],0.428
same,"activity, negative = inhibition","[9]; at 12.8 µM (top of the series), parasite line A",-0.344% (inactive)
same,"activity, negative = inhibition","[9]; at 12.8 µM (top of the series), parasite line B",-25.6% (inactive)
same,Potency,3D7,inactive
same,Potency,7G8,inactive
same,Potency,AA1029,inactive
same,Potency,AS120,inactive
same,Potency,ATS189,inactive
same,Potency,ATS95,inactive
same,Potency,C2A,inactive
same,Potency,CP185,inactive
same,Potency,CP191,inactive
Nc1ccn([C@@H]2CS[C@H](CO)O2)c(=O)n1,Potency,[7],inactive
same,Potency,[8],inactive
same,Potency,[4],inactive
same,Z-AUC,[5],-0.72 (inactive)
same,Z-AUC,[5]; [10],-0.233
same,Z-AUC,[5]; measured here: PEO4 Z-AUC,-0.547
same,z-score,[6]; [11],-0.159
same,z-score,[6]; [12],0.923
same,z-score,[6]; [13],0.391
same,"activity, negative = inhibition","[9]; at 28.7 µM (top of the series), parasite line A",3.35% (inactive) and 3.28% (inactive)
same,"activity, negative = inhibition","[9]; at 28.7 µM (top of the series), parasite line B",12% (inactive) and -4.61% (inactive)
same,Potency,3D7,inactive
same,Potency,7G8,inactive
same,Potency,AA1029,inactive
same,Potency,AS120,inactive
same,Potency,ATS189,inactive
same,Potency,ATS95,inactive
same,Potency,C2A,inactive
same,Potency,CP185,inactive
same,Potency,CP191,inactive
Cc1ccc(CN2CCNCC2)cc1NC(=O)CNc1ccc(F)c(F)c1,Potency,[1],inactive
same,Potency,[2],inactive
same,Potency,[8],inactive
same,Z-AUC,[5],-0.297 (inactive)
same,Z-AUC,[5]; [10],-0.179
same,Z-AUC,[5]; measured here: PEO4 Z-AUC,-0.154
CCc1cc2c(cc1N1CCC(N3CCOCC3)CC1)C(C)(C)c1[nH]c3cc(C#N)ccc3c1C2=O,Z-AUC,[5],0.0393 (inactive)
same,Z-AUC,[5]; [10],-0.229
same,Z-AUC,[5]; measured here: PEO4 Z-AUC,-0.554
COc1ccc(CC2c3cc(OC)c(OC)cc3CC[N+]2(C)CCC(=O)OCCCCCOC(=O)CC[N+]2(C)CCc3cc(OC)c(OC)cc3C2Cc2ccc(OC)c(OC)c2)cc1OC (stereo unspecified),viability (% of control),[1],81% [at 5.15 µM] (inactive)
same,viability (% of DMSO),[8],116% [at 5.15 µM] (inactive)
same,viability (% of control),[3],114% [at 5.15 µM] (inactive)
same,"viability, % of control",[4],110% [at 5.15 µM] (inactive)
same,Z-AUC,[5],0.349 (inactive)
same,Z-AUC,[5]; [10],0.569
same,Z-AUC,[5]; measured here: PEO4 Z-AUC,0.213
same,z-score,[6]; [11],1.41
same,z-score,[6]; [12],1.48
same,z-score,[6]; [13],1.15
CN[C@H]1CCc2cc(OC)c(OC)c(OC)c2-c2ccc(OC)c(=O)cc21,Potency,[7],0.0083 µM (active)
same,Potency,[8],0.0017 µM (active)
same,Potency,[3],0.0013 µM (active)
same,Potency,[4],0.0033 µM (active)
same,Potency,[5],0.174 µM (active)
same,Z-AUC,[5]; [10],-1.41
same,Z-AUC,[5]; measured here: PEO4 Z-AUC,-1.47
same,Potency,[6]; TFE3-RCC UOK109 viability,0.00372 µM (active)
same,z-score,[6]; [11],-2.54
same,z-score,[6]; [12],-2.9
same,z-score,[6]; [13],-0.848
